Common to all, as to test: DAPPL (digital affinity profiling via proximity ligation, sequencing); 10 mM Tris-HCl pH 7.5, 50 mM NaCl, 1 mM DTT, 4% glycerol, room temperature, 30 min; GST-TFs on glutathione beads, 16-mer random dsDNA library, 0.1% formaldehyde crosslink after washing; high values mean tight binding
One experiment concerns the target T1, FEV (Homo sapiens, UniProt Q99581 1-238).
T1 sequence: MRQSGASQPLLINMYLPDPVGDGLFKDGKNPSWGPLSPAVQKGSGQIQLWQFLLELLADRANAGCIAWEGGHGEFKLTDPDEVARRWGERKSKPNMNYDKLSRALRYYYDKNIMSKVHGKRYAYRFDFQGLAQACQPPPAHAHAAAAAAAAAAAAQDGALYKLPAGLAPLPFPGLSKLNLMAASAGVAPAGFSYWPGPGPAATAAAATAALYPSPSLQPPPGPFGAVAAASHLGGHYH
The conditions noted are these: protein: recombinant; tags: N-terminal GST; dsDNA, one strand shown. In a few lines:
(§1)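 Binding signal is each hexamer's read frequency for a factor divided by its frequency in the tag-only sample. The factors were GST-fused human transcription factors from yeast, captured on glutathione beads, DNA-barcoded and pooled with that sample. Pools were incubated with 200 nmole of a random double-stranded 16-mer DNA library in Tris/NaCl/DTT/glycerol buffer at room temperature for 30 min, then washed, crosslinked with 0.1% formaldehyde, proximity-ligated with BsaI/T4 ligase (1 h, 37 °C), PCR-amplified and sequenced on an Illumina NextSeq500.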

The target of a further experiment is ETV5 (Homo sapiens, UniProt P41161 1-510). As to conditions: protein: recombinant; tags: N-terminal GST; dsDNA, one strand shown. In a few lines: as §1
ETV5, sequence (P41161 whole entry): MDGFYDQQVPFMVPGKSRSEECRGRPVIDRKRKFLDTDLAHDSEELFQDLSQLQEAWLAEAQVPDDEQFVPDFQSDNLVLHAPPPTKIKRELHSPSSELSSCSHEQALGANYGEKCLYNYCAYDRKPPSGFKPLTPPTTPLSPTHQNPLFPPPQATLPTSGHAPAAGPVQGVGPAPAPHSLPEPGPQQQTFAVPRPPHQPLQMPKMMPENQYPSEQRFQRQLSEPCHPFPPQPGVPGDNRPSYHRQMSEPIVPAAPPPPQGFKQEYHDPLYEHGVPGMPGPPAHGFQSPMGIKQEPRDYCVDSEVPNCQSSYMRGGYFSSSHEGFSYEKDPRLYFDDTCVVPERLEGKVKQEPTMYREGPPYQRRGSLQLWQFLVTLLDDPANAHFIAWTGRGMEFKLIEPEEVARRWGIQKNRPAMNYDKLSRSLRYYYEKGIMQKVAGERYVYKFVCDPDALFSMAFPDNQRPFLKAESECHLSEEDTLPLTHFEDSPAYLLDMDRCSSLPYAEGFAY
For the next experiment, the target named is HSF1 (Homo sapiens, UniProt Q00613 1-529). As to conditions: protein: recombinant; tags: N-terminal GST; chain copies: 3; dsDNA, one strand shown. In a few lines:
as §1

In a further experiment the target is T2, SPIC (Homo sapiens, UniProt Q8N5J4 1-248).
T2 sequence: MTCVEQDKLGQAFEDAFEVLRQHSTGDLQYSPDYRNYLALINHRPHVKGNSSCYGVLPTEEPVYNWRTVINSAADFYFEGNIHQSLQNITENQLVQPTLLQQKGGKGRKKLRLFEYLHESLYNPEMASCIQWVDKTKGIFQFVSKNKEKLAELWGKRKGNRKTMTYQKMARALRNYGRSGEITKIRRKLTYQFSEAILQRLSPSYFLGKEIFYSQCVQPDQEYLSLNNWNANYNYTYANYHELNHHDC
As to conditions: protein: recombinant; tags: N-terminal GST; dsDNA, one strand shown. Put shortly:
as §1

In a further experiment the target is ELF4 (Homo sapiens, UniProt Q99607 1-663). As to conditions: protein: recombinant; tags: N-terminal GST; dsDNA, one strand shown. In a few lines: as §1
ELF4, sequence (Q99607 whole entry): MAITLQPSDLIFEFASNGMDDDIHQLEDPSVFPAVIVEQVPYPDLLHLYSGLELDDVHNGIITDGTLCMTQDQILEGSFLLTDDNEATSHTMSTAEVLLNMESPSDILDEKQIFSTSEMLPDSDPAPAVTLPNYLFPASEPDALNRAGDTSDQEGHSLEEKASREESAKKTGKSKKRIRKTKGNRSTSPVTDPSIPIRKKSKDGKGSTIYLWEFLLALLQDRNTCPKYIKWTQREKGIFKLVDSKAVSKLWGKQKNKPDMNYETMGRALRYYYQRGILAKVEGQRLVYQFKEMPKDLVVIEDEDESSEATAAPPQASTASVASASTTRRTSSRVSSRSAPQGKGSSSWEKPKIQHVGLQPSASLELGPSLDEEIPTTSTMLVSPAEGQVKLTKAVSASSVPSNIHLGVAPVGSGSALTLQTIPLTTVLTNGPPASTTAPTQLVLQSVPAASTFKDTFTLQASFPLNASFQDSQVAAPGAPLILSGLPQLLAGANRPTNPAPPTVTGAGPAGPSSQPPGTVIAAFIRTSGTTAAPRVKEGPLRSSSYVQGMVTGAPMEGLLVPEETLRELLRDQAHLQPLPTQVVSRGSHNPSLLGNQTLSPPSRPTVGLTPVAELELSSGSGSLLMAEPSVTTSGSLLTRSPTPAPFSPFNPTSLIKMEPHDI
For a further experiment, the target named is T3, ELK4 (Homo sapiens, UniProt P28324-2 1-405).
T3 sequence: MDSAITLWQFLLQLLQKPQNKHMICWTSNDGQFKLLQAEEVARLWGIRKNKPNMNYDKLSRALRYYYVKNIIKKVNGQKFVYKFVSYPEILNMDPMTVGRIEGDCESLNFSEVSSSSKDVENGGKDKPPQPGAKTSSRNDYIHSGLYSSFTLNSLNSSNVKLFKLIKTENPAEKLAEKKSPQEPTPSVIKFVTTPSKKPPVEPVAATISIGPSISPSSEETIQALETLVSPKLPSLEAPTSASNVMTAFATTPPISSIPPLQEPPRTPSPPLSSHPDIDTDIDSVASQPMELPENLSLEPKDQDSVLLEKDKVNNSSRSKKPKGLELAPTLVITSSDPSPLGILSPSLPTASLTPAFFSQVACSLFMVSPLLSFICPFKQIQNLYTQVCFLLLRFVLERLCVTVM
The conditions noted are these: protein: recombinant; tags: N-terminal GST; dsDNA, one strand shown. Put shortly:
as §1

A further experiment deals with T4, ETV2 (Homo sapiens, UniProt O00321 1-342).
T4 sequence: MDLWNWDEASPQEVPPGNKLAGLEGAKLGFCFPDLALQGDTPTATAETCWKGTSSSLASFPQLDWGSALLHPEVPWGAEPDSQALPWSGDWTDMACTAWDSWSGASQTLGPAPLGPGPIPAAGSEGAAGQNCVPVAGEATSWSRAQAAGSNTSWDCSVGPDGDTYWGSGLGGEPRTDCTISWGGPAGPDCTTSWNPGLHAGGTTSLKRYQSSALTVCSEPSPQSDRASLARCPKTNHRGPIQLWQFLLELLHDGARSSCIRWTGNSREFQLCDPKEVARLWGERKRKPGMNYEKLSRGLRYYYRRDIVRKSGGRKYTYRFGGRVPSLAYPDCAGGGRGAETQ
The conditions noted are these: protein: recombinant; tags: N-terminal GST; dsDNA, one strand shown. Put shortly:
as §1

A further experiment concerns the target T5, ELF3 (Homo sapiens, UniProt P78545 1-371).
T5 sequence: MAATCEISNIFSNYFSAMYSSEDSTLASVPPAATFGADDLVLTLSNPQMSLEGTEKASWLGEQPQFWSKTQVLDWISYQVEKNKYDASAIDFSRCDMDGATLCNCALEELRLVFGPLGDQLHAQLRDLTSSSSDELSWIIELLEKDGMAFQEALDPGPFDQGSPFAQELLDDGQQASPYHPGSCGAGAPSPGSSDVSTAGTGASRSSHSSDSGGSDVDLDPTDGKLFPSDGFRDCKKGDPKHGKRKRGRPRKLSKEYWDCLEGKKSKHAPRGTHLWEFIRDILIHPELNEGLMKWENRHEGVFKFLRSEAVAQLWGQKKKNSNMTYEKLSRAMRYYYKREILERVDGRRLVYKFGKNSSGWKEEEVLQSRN
As to conditions: protein: recombinant; tags: N-terminal GST; dsDNA, one strand shown. In a few lines: as §1

The target in a further experiment is CRX (Homo sapiens, UniProt O43186 1-299). As to conditions: protein: recombinant; tags: N-terminal GST; dsDNA, one strand shown. In a few lines: as §1
CRX, sequence (O43186 whole entry): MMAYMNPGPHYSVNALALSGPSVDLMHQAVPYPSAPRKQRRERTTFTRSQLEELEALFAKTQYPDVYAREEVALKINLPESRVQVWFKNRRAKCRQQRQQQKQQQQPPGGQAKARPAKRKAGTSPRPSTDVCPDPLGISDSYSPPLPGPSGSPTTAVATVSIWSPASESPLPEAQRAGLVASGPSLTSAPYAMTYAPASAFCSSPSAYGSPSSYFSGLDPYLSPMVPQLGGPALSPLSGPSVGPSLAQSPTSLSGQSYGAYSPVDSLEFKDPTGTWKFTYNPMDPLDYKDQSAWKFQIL
For a further experiment, the target named is ETV1 (Homo sapiens, UniProt P50549 1-477). As to conditions: protein: recombinant; tags: N-terminal GST; dsDNA, one strand shown. Put shortly:
as §1

Here are results for 8 sequences from publication PMC7862700, “An all-to-all approach to the identification of sequence-specific readers for epigenetic DNA modifications on cytosine”.

HSF1, sequence (Q00613 whole entry): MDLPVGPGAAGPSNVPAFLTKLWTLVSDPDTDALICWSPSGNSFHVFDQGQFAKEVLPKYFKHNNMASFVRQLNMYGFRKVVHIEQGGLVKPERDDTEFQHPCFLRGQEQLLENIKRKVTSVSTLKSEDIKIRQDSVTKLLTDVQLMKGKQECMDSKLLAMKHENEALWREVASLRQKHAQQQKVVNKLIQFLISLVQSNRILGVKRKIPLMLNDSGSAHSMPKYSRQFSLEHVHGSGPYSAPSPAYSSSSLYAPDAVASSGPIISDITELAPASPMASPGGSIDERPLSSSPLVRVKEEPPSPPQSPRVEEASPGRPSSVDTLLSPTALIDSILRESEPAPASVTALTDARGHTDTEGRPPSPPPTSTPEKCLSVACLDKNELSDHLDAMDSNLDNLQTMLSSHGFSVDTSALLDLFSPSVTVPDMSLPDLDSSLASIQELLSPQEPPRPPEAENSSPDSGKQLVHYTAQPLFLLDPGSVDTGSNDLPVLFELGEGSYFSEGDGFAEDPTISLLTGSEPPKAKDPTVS
ETV1, sequence (P50549 whole entry): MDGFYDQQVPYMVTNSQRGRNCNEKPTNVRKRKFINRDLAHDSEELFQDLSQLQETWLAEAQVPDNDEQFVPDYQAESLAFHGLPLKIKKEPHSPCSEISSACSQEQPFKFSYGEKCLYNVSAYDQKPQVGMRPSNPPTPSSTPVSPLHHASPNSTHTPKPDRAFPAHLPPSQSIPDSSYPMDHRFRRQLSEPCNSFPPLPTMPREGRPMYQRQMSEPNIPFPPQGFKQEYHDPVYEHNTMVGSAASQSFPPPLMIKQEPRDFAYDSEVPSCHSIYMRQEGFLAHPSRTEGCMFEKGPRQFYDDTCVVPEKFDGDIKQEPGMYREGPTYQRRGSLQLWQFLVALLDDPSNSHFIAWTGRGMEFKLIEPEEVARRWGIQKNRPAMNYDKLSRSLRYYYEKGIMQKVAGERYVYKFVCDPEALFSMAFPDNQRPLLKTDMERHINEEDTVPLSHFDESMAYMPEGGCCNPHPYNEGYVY

With TCTTCC, the binding signal was 2.55 fold enrichment (6-mer frequency, TF over GST control) in the experiment with FEV; 2.85 fold enrichment (6-mer frequency, TF over GST control) with ETV5; 1.69 fold enrichment (6-mer frequency, TF over GST control) with HSF1; 2.31 fold enrichment (6-mer frequency, TF over GST control) with SPIC; 2.35 fold enrichment (6-mer frequency, TF over GST control) with ELF4; 2.38 fold enrichment (6-mer frequency, TF over GST control) with ELK4. The binding signal in the experiment with ETV2 is 2.61 fold enrichment (6-mer frequency, TF over GST control); with ELF3, 2.33 fold enrichment (6-mer frequency, TF over GST control); with CRX it was 1.34 fold enrichment (6-mer frequency, TF over GST control); with ETV1, 2.62 fold enrichment (6-mer frequency, TF over GST control).
Take CTCGTT: the binding signal with FEV was 1.22 fold enrichment (6-mer frequency, TF over GST control); with ETV5 it was 1.29 fold enrichment (6-mer frequency, TF over GST control); with HSF1, 1.24 fold enrichment (6-mer frequency, TF over GST control); with SPIC, 1.37 fold enrichment (6-mer frequency, TF over GST control); with ELF4 it was 1.28 fold enrichment (6-mer frequency, TF over GST control); with ELK4, 1.4 fold enrichment (6-mer frequency, TF over GST control). The binding signal with ETV2 is 1.36 fold enrichment (6-mer frequency, TF over GST control); with ELF3, 1.46 fold enrichment (6-mer frequency, TF over GST control); with CRX it was 1.1 fold enrichment (6-mer frequency, TF over GST control); with ETV1, 1.22 fold enrichment (6-mer frequency, TF over GST control).
In the case of TGTTGC, the binding signal was 1.25 fold enrichment (6-mer frequency, TF over GST control) in the experiment with FEV; 1.35 fold enrichment (6-mer frequency, TF over GST control) in the experiment with ETV5; 1.02 fold enrichment (6-mer frequency, TF over GST control) in the experiment with HSF1; 1.17 fold enrichment (6-mer frequency, TF over GST control) in the experiment with SPIC; 1.34 fold enrichment (6-mer frequency, TF over GST control) with ELF4; 1.37 fold enrichment (6-mer frequency, TF over GST control) with ELK4. In addition, the binding signal with ETV2 was 1.15 fold enrichment (6-mer frequency, TF over GST control); in the experiment with ELF3, 1.28 fold enrichment (6-mer frequency, TF over GST control); with CRX, 1.08 fold enrichment (6-mer frequency, TF over GST control); with ETV1, 1.4 fold enrichment (6-mer frequency, TF over GST control).
GTCTCC: the binding signal was 1.53 fold enrichment (6-mer frequency, TF over GST control) in the experiment with FEV; 1.46 fold enrichment (6-mer frequency, TF over GST control) with ETV5; 1.15 fold enrichment (6-mer frequency, TF over GST control) with HSF1; 1.32 fold enrichment (6-mer frequency, TF over GST control) with SPIC; 1.43 fold enrichment (6-mer frequency, TF over GST control) with ELF4; 1.46 fold enrichment (6-mer frequency, TF over GST control) with ELK4. For the same sequence, the binding signal in the experiment with ETV2 is 1.38 fold enrichment (6-mer frequency, TF over GST control); with ELF3, 1.46 fold enrichment (6-mer frequency, TF over GST control); with CRX it was 1.04 fold enrichment (6-mer frequency, TF over GST control); with ETV1, 1.37 fold enrichment (6-mer frequency, TF over GST control).
With ACAGCT, the binding signal with FEV was 1.07 fold enrichment (6-mer frequency, TF over GST control); with ETV5, 1.02 fold enrichment (6-mer frequency, TF over GST control); with HSF1 it was 1.07 fold enrichment (6-mer frequency, TF over GST control); in the experiment with SPIC, 1.11 fold enrichment (6-mer frequency, TF over GST control); in the experiment with ELF4, 1.15 fold enrichment (6-mer frequency, TF over GST control); with ELK4 it was 1.13 fold enrichment (6-mer frequency, TF over GST control). The binding signal with ETV2 was 1.16 fold enrichment (6-mer frequency, TF over GST control); with ELF3 it was 1.36 fold enrichment (6-mer frequency, TF over GST control); in the experiment with CRX, 1.18 fold enrichment (6-mer frequency, TF over GST control); with ETV1, 1.08 fold enrichment (6-mer frequency, TF over GST control).
On to TAATCT, for which the binding signal with FEV was 1.3 fold enrichment (6-mer frequency, TF over GST control); with ETV5, 1.44 fold enrichment (6-mer frequency, TF over GST control); with HSF1, 3.55 fold enrichment (6-mer frequency, TF over GST control); in the experiment with SPIC, 1.3 fold enrichment (6-mer frequency, TF over GST control); with ELF4, 1.51 fold enrichment (6-mer frequency, TF over GST control); with ELK4 it was 1.4 fold enrichment (6-mer frequency, TF over GST control). Moreover, the binding signal is 1.34 fold enrichment (6-mer frequency, TF over GST control) with ETV2; 1.57 fold enrichment (6-mer frequency, TF over GST control) with ELF3; 5.78 fold enrichment (6-mer frequency, TF over GST control) with CRX; 1.52 fold enrichment (6-mer frequency, TF over GST control) in the experiment with ETV1.
For the sequence ACACTT, the binding signal was 1.68 fold enrichment (6-mer frequency, TF over GST control) with FEV; 1.67 fold enrichment (6-mer frequency, TF over GST control) with ETV5; 1.11 fold enrichment (6-mer frequency, TF over GST control) in the experiment with HSF1; 1.71 fold enrichment (6-mer frequency, TF over GST control) with SPIC; 1.55 fold enrichment (6-mer frequency, TF over GST control) with ELF4; 1.49 fold enrichment (6-mer frequency, TF over GST control) with ELK4. Also, the binding signal with ETV2 was 1.58 fold enrichment (6-mer frequency, TF over GST control); with ELF3 it was 1.66 fold enrichment (6-mer frequency, TF over GST control); in the experiment with CRX, 1.16 fold enrichment (6-mer frequency, TF over GST control); in the experiment with ETV1, 1.77 fold enrichment (6-mer frequency, TF over GST control).
For CTTAGT, the binding signal with FEV is 1.13 fold enrichment (6-mer frequency, TF over GST control); with ETV5 it was 1.3 fold enrichment (6-mer frequency, TF over GST control); in the experiment with HSF1 it was 1.49 fold enrichment (6-mer frequency, TF over GST control); with SPIC, 1.09 fold enrichment (6-mer frequency, TF over GST control); with ELF4, 1.26 fold enrichment (6-mer frequency, TF over GST control); with ELK4, 1.12 fold enrichment (6-mer frequency, TF over GST control). In addition, the binding signal with ETV2 was 1.06 fold enrichment (6-mer frequency, TF over GST control); with ELF3, 1.18 fold enrichment (6-mer frequency, TF over GST control); with CRX it was 1.98 fold enrichment (6-mer frequency, TF over GST control); with ETV1, 1.17 fold enrichment (6-mer frequency, TF over GST control).
